# PubChem BioAssay AID1671190 (National Center for Advancing Translational Sciences (NCATS), 2021)
# Screen size: about 580,000 compounds; about 6,100 (1.1%) were called active. About 15% were inconclusive and are not listed. The sample as a whole holds a higher share of actives than the screen did. Values without a mark were called inactive. Calls come from the whole dose curve; as a rule, active = well fitted inhibition curve with a large enough effect; inconclusive = small, poorly fitted or top-dose-only effect, or another doubt; inactive = no such curve, though single readings can be large or run the other way.
# Target: Polyunsaturated fatty acid lipoxygenase ALOX12 (Homo sapiens) (UniProt P18054)
# Sequence (P18054 whole entry, looked up): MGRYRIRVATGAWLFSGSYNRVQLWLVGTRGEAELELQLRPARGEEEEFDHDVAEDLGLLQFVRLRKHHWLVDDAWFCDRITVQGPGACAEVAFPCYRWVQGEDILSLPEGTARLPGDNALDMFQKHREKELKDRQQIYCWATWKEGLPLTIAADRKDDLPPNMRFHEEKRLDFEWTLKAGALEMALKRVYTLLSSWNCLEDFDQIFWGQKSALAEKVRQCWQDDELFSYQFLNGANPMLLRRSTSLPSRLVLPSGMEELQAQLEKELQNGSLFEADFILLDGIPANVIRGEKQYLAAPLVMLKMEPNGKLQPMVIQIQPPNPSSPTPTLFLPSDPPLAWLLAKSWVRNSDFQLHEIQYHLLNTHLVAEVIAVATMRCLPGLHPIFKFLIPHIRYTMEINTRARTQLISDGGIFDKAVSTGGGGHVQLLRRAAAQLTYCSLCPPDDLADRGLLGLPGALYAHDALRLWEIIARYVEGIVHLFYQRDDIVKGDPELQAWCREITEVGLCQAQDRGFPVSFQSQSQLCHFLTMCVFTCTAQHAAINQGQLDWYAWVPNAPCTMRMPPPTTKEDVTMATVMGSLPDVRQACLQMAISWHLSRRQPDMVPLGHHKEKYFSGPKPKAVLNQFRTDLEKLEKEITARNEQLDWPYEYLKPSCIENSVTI
# Test: Primary qHTS assay for inhibitors of human arachidonate 12S-lipoxygenase (ALOX12): Round 2
# Details: purified 12hLO, xylenol orange hydroperoxide absorbance; series mostly up to 108 µM; activity change, negative = inhibition: at the top concentration
# Summary of the method: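 Hydroperoxide product was detected by ferrous iron/xylenol orange as the 573 to 405 nm absorbance ratio. Arachidonic acid at 40 uM (final) was turned over for 30 min at room temperature by 150 nM human 12hLO, pH 7.0 Hepes buffer, after 15 min compound preincubation.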
# % is set by controls: 0 for no effect and ±100 for the full control effect; potency is the fitted concentration of half-maximal effect.
Compound,"activity change, negative = inhibition",Potency
COC(=O)c1ccc(OCc2cccc(C#N)c2)c(OC)c1,-23.9%,
O=C(c1ccc2c(c1)OCO2)N1CCC2(CC1)NC(=O)N(c1ccccc1)N2,,5.01 µM (active)
CC(C)(C)c1ccc(/C=C/C(=O)NC2CCS(=O)(=O)C2)cc1 (stereo not given),-1.56%,
COC(=O)C1CCN(c2nc3ccccc3nc2C(C#N)C(=O)NC2CCCC2)CC1 (stereo not given),-2.98%,
COc1cccc(CC(=O)N2CCC3(CC2)N=C(c2ccc(Cl)cc2)NO3)c1,-1.12%,
CC(=O)Nc1ccc(S(=O)(=O)N2CCN(c3ccccc3)CC2)cc1,-22.7%,
CC(=O)Oc1cccc(N2C(=O)CC(Nc3ccc(N4CCOCC4)cc3)C2=O)c1 (stereo not given),,35.5 µM (active)
Cc1nc2cnc(N3CCNCC3)nc2n(CCc2ccccc2)c1=O,0%,
S=C(NCc1ccccc1)Nc1ccc(NC(=S)NCc2ccccc2)c(Cl)c1,-3.77%,
O=C(OCc1ccccc1)N1CCOCC12CCN(Cc1cccc(O)c1)CC2,18.9% [at 176 µM],
CO/N=C(/C(=O)N[C@@H]1C(=O)N2C(C(=O)O)=C(Cn3nnc(C)n3)CS[C@H]12)c1csc(N)n1,-8.52% [at 22.9 µM],
COc1ccc2cc(C(=O)C3CCCN(C(=O)c4sc(C)nc4C)C3)ccc2c1 (stereo not given),-0.7%,
CCOc1ccccc1NC(=O)N1CCN(Cc2nc(-c3ccc(C(=O)NC)cc3)oc2C)CC1,11.9%,
O=C(NCCc1cccnc1)c1cccc(Cl)c1Cl,5.55%,
Cc1ccccc1Nc1scc(-c2ccc(Br)cc2)[n+]1-c1ccccc1C,,inactive
N#CC(C#N)=Cc1ccc(-c2cccc(C(=O)O)c2)o1,-13.7%,
C(=NCc1ccccc1)c1cn(-c2ccccc2)nc1-c1cccs1,,50.1 µM (active)
COc1ccc(Cl)cc1C(=O)OCCOc1ccccc1F,26.4%,
CCN1CCC2(CC1)N=C(c1ccc(F)cc1)C(=S)N2C(=O)c1ccc(C)cc1,,50.1 µM (active)
O=C(c1ccco1)N1CCN(Cc2cccc(C(F)(F)F)c2)CC1,19.9%,
CCCN(C1CCS(=O)(=O)C1)S(=O)(=O)c1ccc(OC)cc1 (stereo not given),11.7%,
Cc1nccn1-c1ccc(NC(=O)[C@H]2O[C@@H](n3ccc(=O)[nH]c3=O)[C@H](O)[C@@H]2O)cc1,-15.6%,
CCN1C(=O)COc2ccc(NC(=O)c3cc(=O)c4cc(Cl)c(C)cc4o3)cc21,6.24%,
Cc1ccc(-c2csc(Nc3ccccc3)n2)c(C)c1,-61.9%,
COc1ccc(OC)c(NC(=O)c2nc3ccccc3nc2N2CCCC2)c1,4.4%,
CSc1ccc(C(=O)N2CCC(n3nccc3NC(=O)CC(C)C)CC2)cc1,0.71%,
Cc1cccc(C)c1NC(=O)C(c1ccc(C(F)(F)F)cc1)n1c(=O)c(-c2ccco2)nc2ccccc21 (stereo not given),,14.1 µM (active)
Cc1ccc(C)c(/C=C/c2nc3ccccc3s2)c1,-17%,
Cc1ccc2nc(N3C(=O)C(O)=C(C(=O)c4ccco4)C3c3cccc(O)c3)sc2c1 (stereo not given),,25.1 µM (active)
Cc1ncc(-c2ccc(S(=O)(=O)Nc3ccc(F)c(F)c3)cc2)o1,-25.2%,
